The record followed here is PubChem BioAssay (Tox21).

The nature of assay [1]: qHTS assay to identify small molecule agonists of the constitutive androstane receptor (CAR) signaling pathway - cell viability counter screen (AID 1224836). Also: nearly all actives have a fitted effect of over 45% in size. An outline of the steps: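 Cells were seeded and incubated 4 hrs. Compounds were added across 15 concentrations together with PK11195 at 0.75 uM final. Plates were incubated 23 hrs at 37 C. CellTiter-Fluor was added and fluorescence measured.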
(In qHTS, concentration-response curves come from the screen itself.)

Assay [2] is described as follows: qHTS assay to identify small molecule antagonists of the constitutive androstane receptor (CAR) signaling pathway - cell viability counter screen (AID 1224837). Also: nearly all actives have a fitted effect of over 45% in size. An outline of the steps:
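HepG2-CYP2B6-hCAR cells, 2500/well, 4 hr pre-incubation; compound titration, 15 conc.; CITCO 50 nM final; 23 hr, 37 C/5% CO2; CellTiter-Fluor, fluorescence intensity.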

A short description of assay [3]: qHTS assay to identify small molecule antagonists of the estrogen related receptor signaling pathway with the pleiotropic PPARgamma coactivator (PGC) from Tox21 10K library - cell viability counter screen (AID 1224840; active = well fitted cell-killing curve with a large enough effect in the repeat runs, not every such curve was filed as active; also: nearly all actives have a fitted effect of over 40% in size; also: potency is read from the fitted curve at half-maximal effect). An outline of the steps: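 PGC/ERR cells, 2,000/well; 6 h pre-incubation 37 C/5% CO2; cpd in DMSO via pin tool; 17.5 h 37 C; CellTiter-Fluor, 30 min; fluorescence.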

Assay [4] can be described thus: qHTS assay to identify small molecule antagonists of the estrogen related receptor signaling pathway with the pleiotropic PPARgamma coactivator (PGC) from Tox21 10K library (AID 1224841; call rule not given here; also: actives are mostly falling curves and most rising ones were filed inactive; nearly all actives have a fitted effect of over 50% in size). The procedure, abridged: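 PGC/ERR cell line, 2,000 cells/well; 6 h pre-incubation 37 C/5% CO2; compounds (DMSO) pinned in; 18 h, 37 C; One-Glo, 30 min RT; luminescence.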
A short description of assay [5]: qHTS assay to identify small molecule agonists of the estrogen related receptor signaling pathway with the pleiotropic PPARgamma coactivator (PGC) from Tox21 10K library (AID 1224842). Also: nearly all actives have a fitted effect of over 15% in size. The procedure, abridged:
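Luminescence from One-Glo (30 min, room temperature) measured after PGC/ERR cells had 18 h at 37 C with pinned compound (23 nL in DMSO). Cells had been seeded at 2,000 per well and pre-incubated 6 h.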

The nature of assay [6]: qHTS assay to identify small molecule agonists of the hypoxia (HIF-1) signaling pathway - cell viability counter screen (AID 1224844; calls by dose curve; also: nearly all actives have a fitted effect of over 50% in size; also: potency is read from the fitted curve at half-maximal effect). An outline of the steps:
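ME-180 HRE-bla cells, 2,000/well, 0.5% dialyzed FBS; 5 hr settle, 17 hr compound at 37C/5% CO2; CCF4-AM reporter read first, then CellTiter-Glo luminescence after 30 min RT.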

Assay [7] can be described thus: qHTS assay to identify small molecule agonists of H2AX - cell viability counter screen (AID 1224847; calls by dose curve; also: nearly all actives have a fitted effect of over 30% in size; also: potency is read from the fitted curve at half-maximal effect). The procedure, abridged: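 Cytotoxicity counter screen in wild-type CHO-K1 cells: a 3 hr compound treatment at 37C across 15 concentrations, followed by CellTiter-Glo luminescence to gauge viable cells.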
A short description of assay [8]: qHTS assay to identify small molecule antagonists of the estrogen related receptor (ERR) signaling pathway from Tox21 library (AID 1224848). Also: nearly all actives have a fitted effect of over 50% in size. Also: potency is read from the fitted curve at half-maximal effect. The procedure, abridged: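 Antagonist-mode screen of the Tox21 10K library in an NTP-provided ERR reporter cell line; 18 h compound exposure at 37 C, luminescence measured with ONE-Glo.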
The nature of assay [9]: qHTS assay to identify small molecule agonists of the estrogen related receptor (ERR) signaling pathway from Tox21 library (AID 1224849; calls by dose curve; also: nearly all actives have a fitted effect of over 15% in size). Particulars: ERR reporter cell line, ONE-Glo luciferase, 18 h; at 92.4 µM (top of the series) unless noted. The procedure, abridged:
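ERR cells, 6 h pre-incubation 37 C/5% CO2; cpd in DMSO pinned; 18 h 37 C; ONE-Glo added, 30 min RT; luminescence read. Agonist mode, qHTS.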

Assay [10] can be described thus: qHTS RealTime-Glo MT Cell Viability Assay in HEK293 cells - 32 hour (AID 1224868). Also: nearly all actives have a fitted effect of over 50% in size. Also: potency is read from the fitted curve at half-maximal effect. An outline of the steps: (§1)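 Reads taken at 0, 8, 16, 24, 32 and 40 h from the same wells. HEK293 cells (600/well) carried RealTime-Glo reagents from seeding, with compound added after a 5 h settle at 37 C.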
Assay [11] is described as follows: A CellTox Green Cytotoxicity Assay to monitor cytotoxicity in HEK293 cells - 0 hour (AID 1224869). Also: nearly all actives have a fitted effect of over 50% in size. An outline of the steps:
(§2)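 Nonlytic real-time cytotoxicity: HEK293 + CellTox Green reagent plated, 5 h preincubation, pintool compound addition (23 nL in DMSO), 37 C for 40 h, fluorescence measured at successive time points.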

Assay [12] can be described thus: qHTS RealTime-Glo MT Cell Viability Assay in HepG2 cells - 40 hour (AID 1224870). Also: nearly all actives have a fitted effect of over 50% in size. The procedure, abridged:
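Real-time viability: cells seeded at 600 per well together with NanoLuc and cell-permeant prosubstrate, compounds added after 5 h incubation. Luminescence tracked at 0, 8, 16, 24, 32 and 40 h of exposure.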

Assay [13] in a line: A CellTox Green Cytotoxicity Assay to monitor cytotoxicity in HEK293 cells - 40 hour (AID 1224871). Also: nearly all actives have a fitted effect of over 45% in size. An outline of the steps:
as §2

Assay [14] can be described thus: qHTS RealTime-Glo MT Cell Viability Assay in HEK293 cells - 16 hour (AID 1224872). Also: nearly all actives have a fitted effect of over 50% in size. Also: potency is read from the fitted curve at half-maximal effect. An outline of the steps: as §1
For assay [15], the target named is Thyrotropin receptor (Homo sapiens) (UniProt P16473). In words: qHTS assay to identify small molecule agonists of the thyroid stimulating hormone receptor (TSHR) signaling pathway (AID 1224843; calls by dose curve; also: nearly all actives have a fitted effect of over 45% in size; also: potency is read from the fitted curve at half-maximal effect). An outline of the steps:
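Screening of the Tox21 10K collection used HEK293 cells engineered with TSHR at 800 cells per well. After a 30-min room-temperature compound exposure, HTRF cAMP reagents were added and fluorescence recorded 1 h later.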

Assay [16] in a line: qHTS assay to identify small molecule agonists of H2AX (AID 1224845; active = well fitted activation curve with a large enough effect in the signal ratio in the repeat runs, not every such curve was filed as active; the % refers to the signal ratio). The procedure, abridged:
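Phospho-H2AX Ser139 measured by HTRF (ex 320 nm; em 665 and 620 nm) after 24 hr antibody incubation. Compounds, 15 concentrations, 0.76% DMSO, were applied to CHO-K1 cells for 3hr at 37C before lysis.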

Assay [17] can be described thus: qHTS assay to identify small molecule agonists of the hypoxia (HIF-1) signaling pathway (AID 1224846; active = well fitted activation curve with a large enough effect in the signal ratio in the repeat runs, not every such curve was filed as active; the % refers to the signal ratio). An outline of the steps: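 Cell line: CellSensor HRE-bla ME-180; 2,000 cells/well; 0.5% dialyzed FBS; 5 h preincubation; DMSO compound pin transfer; 17 h, 37C, 5% CO2; CCF4-AM added; bla FRET signal scored for activation.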
A short description of assay [18]: qHTS RealTime-Glo MT Cell Viability Assay in HepG2 cells - 24 hour (AID 1224867). Also: nearly all actives have a fitted effect of over 50% in size. An outline of the steps: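 HepG2 suspension premixed with RealTime-Glo reagents is plated at 600 cells per well and left 5 h at 37 C/5% CO2. Compounds in DMSO then go in, and bioluminescence reflecting viable cell number is recorded over 40 h.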

Molecules are shown by their SMILES. Unmarked numbers belong to inactive results. Results filed as inconclusive are left out. Activity calls are given as the source filed them. Unless noted, calls follow the shape of the dose curve; as a rule, active = well fitted curve in the direction sought with a large enough effect in the repeat runs; inconclusive = weak or mixed curves; inactive = no such curve, though single readings can be large; an effect the other way counts as inactive or inconclusive.
% is scaled to controls: 0 for no effect and ±100 for the full control effect.

Sequence of Thyrotropin receptor (Homo sapiens) (P16473 whole entry, looked up): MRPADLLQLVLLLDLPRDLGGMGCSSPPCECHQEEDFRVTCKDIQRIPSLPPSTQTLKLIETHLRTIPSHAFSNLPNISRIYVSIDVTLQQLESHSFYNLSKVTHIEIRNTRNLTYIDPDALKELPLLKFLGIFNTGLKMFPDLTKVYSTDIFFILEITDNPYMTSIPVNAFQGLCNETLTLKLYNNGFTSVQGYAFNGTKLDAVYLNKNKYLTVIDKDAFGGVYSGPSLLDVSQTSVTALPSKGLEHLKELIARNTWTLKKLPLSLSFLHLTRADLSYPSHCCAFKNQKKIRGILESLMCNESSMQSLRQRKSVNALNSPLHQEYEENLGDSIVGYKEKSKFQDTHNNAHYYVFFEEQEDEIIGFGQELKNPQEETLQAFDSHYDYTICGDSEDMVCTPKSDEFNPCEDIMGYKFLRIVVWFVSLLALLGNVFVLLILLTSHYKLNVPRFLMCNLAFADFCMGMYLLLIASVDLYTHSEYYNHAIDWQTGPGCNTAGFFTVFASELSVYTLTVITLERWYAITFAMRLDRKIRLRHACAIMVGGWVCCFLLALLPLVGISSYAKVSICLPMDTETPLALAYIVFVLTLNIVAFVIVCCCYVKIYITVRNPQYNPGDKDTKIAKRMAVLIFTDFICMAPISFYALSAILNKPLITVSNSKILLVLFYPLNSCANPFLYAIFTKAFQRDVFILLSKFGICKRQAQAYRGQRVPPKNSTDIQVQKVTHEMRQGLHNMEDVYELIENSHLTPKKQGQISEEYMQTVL

As to `CCN(CC)c1cccc(C)c1`, the Potency result in assay [1], in assay [2], in assay [3], in assay [4], in assay [5] and in assay [6] was “inactive” throughout. In addition, the Potency result in assay [7], in [8], in assay [10], in [11], in assay [12] and in assay [13] was “inactive” in each case. Moreover, the Potency result in [14] is “inactive”. Moreover, the activity change, positive = activation in assay [9] is 9.53%.

As to `O=S(=O)(O)CCCN1CCOCC1`, the Potency entry in assay [1], in assay [2], in assay [3], in [4], in assay [5] and in assay [15] was “inactive” in each case. Moreover, the Potency result in assay [6], in assay [16], in assay [7], in [8], in [18] and in assay [10] was “inactive” in each case. In addition, the Potency entry in assay [11], in assay [12] and in assay [14] was “inactive” each time. Further, the outcome in assay [17] was inactive. In assay [9], the activity change, positive = activation is -0.481%.

As to `COc1nccnc1CC(C)C`, the Potency entry in [1], in assay [2], in [3], in assay [4], in assay [5] and in assay [15] was “inactive” each time. The Potency result in assay [6], in assay [16], in assay [7], in [8], in assay [18] and in [10] was “inactive” in each case. Besides, the Potency entry in [12], in assay [13] and in assay [14] was “inactive” throughout. Also, the call in [17] was inactive. For the same compound, the activity change, positive = activation in [9] was 0.914%.

With `CN(Cc1cc(Br)cc(Br)c1N)C1CCCCC1`, the Potency result in assay [1], in [2], in [3], in assay [4], in assay [5] and in assay [8] was “inactive” each time. For the same compound, the Potency result in assay [18] and in assay [12] was “inactive” throughout. For the same compound, the activity change, positive = activation in assay [9] was -11.1% [at 42.5 µM].

For the compound `CC(C)(C)c1cc(/C=C2\SC(=N)NC2=O)cc(C(C)(C)C)c1O`, the Potency result in assay [1], in assay [2], in [5] and in [11] was “inactive” each time. Also, the Potency is 61.1 µM (active) in [3]; 54.9 µM (active) in assay [6]; 48.6 µM (active) in assay [8]; 49 µM (active) in [10]; 43.6 µM (active) in assay [14]. Further, the activity change, positive = activation in assay [9] is -57.9%.

`CC1CCCCN1CCCOC(=O)c1ccc(OC2CCCCC2)cc1` (centres undefined): the Potency result in assay [1], in [2], in assay [3], in [4], in assay [5] and in [6] was “inactive” throughout. Moreover, the Potency entry in assay [16], in assay [7] and in assay [11] was “inactive” throughout. The Potency in [15] is 26.6 µM (active); in assay [8] it was 11.9 µM (active); in [10], 21.3 µM (active); in assay [14], 15.1 µM (active). The activity change, positive = activation in [9] was -35.8% [at 42.5 µM].

With `Cn1cccc1`, the Potency entry in [1], in assay [2], in assay [3], in assay [4], in [5] and in assay [15] was “inactive” each time. Besides, the Potency entry in [6], in assay [16], in assay [7], in assay [8], in assay [18] and in [10] was “inactive” throughout. Besides, the Potency result in assay [11], in assay [12], in assay [13] and in assay [14] was “inactive” each time. For the same compound, the compound was called inactive in assay [17]. Further, the activity change, positive = activation in assay [9] was -4.51%.

In the case of `CC(C)N=C(N)/N=C(\N)Nc1ccc(Cl)cc1`, the Potency entry in assay [1], in [2], in assay [3], in [4], in assay [5] and in assay [18] was “inactive” each time. Moreover, the Potency entry in assay [11], in assay [12] and in assay [13] was “inactive” in each case. Also, in [9], the activity change, positive = activation is -24.8% [at 42.5 µM]. Further, the Potency in assay [10] is 26.8 µM (active).

Regarding `CCc1ccc(O)c(C(C)(C)C)c1`, the Potency result in assay [1], in assay [2], in assay [3], in assay [15], in assay [6] and in [16] was “inactive” each time. Also, the Potency entry in [18], in assay [10] and in assay [14] was “inactive” each time. The call in [17] was inactive. Besides, in assay [7], the Potency was 101 µM (active).

Turning to `CC(C)(C)c1n[nH]c(=O)n(N)c1=O`, the Potency entry in [1], in assay [2], in [3], in [4], in [5] and in assay [15] was “inactive” in each case. Further, the Potency entry in assay [6], in assay [16], in [7], in [8], in assay [18] and in assay [10] was “inactive” each time. The Potency entry in assay [11], in assay [12], in [13] and in assay [14] was “inactive” in each case. Besides, the outcome in assay [17] was inactive. For the same compound, in assay [9], the activity change, positive = activation is -7.06%.
